Source: PubChem (The Scripps Research Institute Molecular Screening Center)
This is a sample that favours compounds with a hit; in the whole collection about 2.3% have one here.
M1 antag = human CHRM1 antagonism; P11229; CHO-K1 hM1, Fluo-8 calcium fluorescence, ACh EC80 antagonist; inhibition, % at 3 µM; actives 1.3% (n = 360,000);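 active = percent inhibition above its own plate's cutoff, namely the mean of that plate's compound wells plus 3 SD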;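 note: peak over basal fluorescence ratio during 140 s after agonist addition; 0% = ACh EC80 plus DMSO and 100% = DMSO alone without agonist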
Target sequence (P11229 whole entry, looked up): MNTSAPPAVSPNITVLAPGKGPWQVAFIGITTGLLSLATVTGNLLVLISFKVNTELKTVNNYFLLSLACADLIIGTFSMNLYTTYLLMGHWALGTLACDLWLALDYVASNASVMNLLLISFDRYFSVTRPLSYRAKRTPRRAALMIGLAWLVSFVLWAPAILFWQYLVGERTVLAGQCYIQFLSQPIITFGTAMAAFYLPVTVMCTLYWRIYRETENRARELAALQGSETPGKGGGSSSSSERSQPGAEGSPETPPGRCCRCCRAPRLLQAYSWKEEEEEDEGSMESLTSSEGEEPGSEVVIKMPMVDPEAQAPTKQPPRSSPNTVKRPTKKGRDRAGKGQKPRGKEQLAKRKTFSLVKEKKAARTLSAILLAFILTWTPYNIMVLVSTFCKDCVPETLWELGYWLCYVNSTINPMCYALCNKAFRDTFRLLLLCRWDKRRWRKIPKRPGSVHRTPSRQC
M1 ag parental = nonselective activator or artifact in parental CHO-K1 cells | Fluo-8 calcium fluorescence; scaled to maximal ATP response, vehicle zero | activation, % at 3 µM | actives 0.48% (n = 360,000); in the data active = activation above about 15%;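 note: untransfected CHO-K1 host cells lacking M1 receptor as counterscreen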
CHO-K1 Ca antag = M1 antagonist counterscreen hit in parental CHO-K1 cells; ATP-induced calcium, Fluo-8 fluorescence; AID 602250; inhibition, % at 3 µM; actives 0.6% (n = 360,000);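 active = inhibition above a per-plate cutoff, the plate's mean sample inhibition plus 3 SD, cut at about 24% in these data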;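 note: 0% = DMSO plus EC80 ATP and 100% = DMSO alone without ATP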
M1 PAM parental = nonselective activator or artifact in parental CHO-K1 calcium assay; ATP EC20, Fluo-8 calcium fluorescence; 0% at ATP EC20, 100% at ATP max; activation, % at 3 µM; actives 0.02% (n = 360,000); AID 602247;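 active = activation above the run cutoff, the mean activation of all test compounds plus 3 SD, cut at about 40% in these data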;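 note: peak over basal fluorescence ratio in a 140 s read after ATP addition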
M1 PAM = potentiates human M1 receptor response to acetylcholine. actives 0.088% (n = 360,000). activation, % at 3 µM. AID 588819. P11229. CHO-K1 hM1, Fluo-8 calcium fluorescence, ACh EC20; 0% = ACh EC20, 100% = maximal ACh; in the data active = activation above about 19%, passing the limit was not always enough
CHRM1 agonist = activates human CHRM1 receptor | CHO-K1 hM1, Fluo-8 calcium fluorescence, agonist mode; 0% DMSO, 100% acetylcholine EC100 | P11229 | activation, % at 3 µM | actives 0.33% (n = 360,000);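 active = activation above the run's mean compound activation plus 3 SD, cut at about 16% in these data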;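 note: peak over basal fluorescence ratio within a 140 s kinetic read after compound addition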
Numbers without * were called inactive.

SMILES	M1 antag	M1 ag parental	CHO-K1 Ca antag	M1 PAM parental	M1 PAM	CHRM1 agonist
CCOC(=O)C1CCCN(C(=O)c2cc(C)n(C(C)(C)C)n2)CC1 (centres undefined)	-13	1	-16	11	6	-3
CN(C)c1cccc2c(S(=O)(=O)NC(=O)[C@H]3O[C@@H](n4cnc5c(N)ncnc54)[C@H](O)[C@@H]3O)cccc12	-34	0	-16	14	3	-2
C(=C\c1ccccc1)/CN1CCN(C(c2ccnc3ccccc23)c2nnnn2C2CCCC2)CC1 (centres undefined)	70*	0	-3	-4	-26	-6
CC(=O)NCCNc1nc(NCc2cccs2)nc2ccsc12	-25	5	-6	-2	-1	-3
O=[N+]([O-])c1cnn(-c2nc(-c3cccs3)cc(C(F)(F)F)n2)c1	-4	1	-11	-2	4	-3
Cc1ccc(C2(C)NC(=O)N(CC(=O)NC(=O)NC(C)C)C2=O)cc1 (centres undefined)	6	1	-7	-14	4	4
Cc1c(C(c2cc3c(cc2Br)OCO3)c2c(C)n(C)n(-c3ccccc3)c2=O)c(=O)n(-c2ccccc2)n1C	39*	0	-11	7	-21	-8
O=C(COC(=O)C12CC3CC(CC(O)(C3)C1)C2)Nc1ccc(Cl)cc1F	2	2	-15	9	2	-3
COc1ccc(NC(=O)/C(C#N)=C/c2ccc(Br)o2)cc1	-10	0	-10	7	7	-1
CCOC(=O)NN1C(=O)c2ccccc2NC1c1ccc(N(C)C)cc1 (centres undefined)	-7	1	-7	17	6	17*
O=C(OCCN1CCCCC1)C1(c2ccccc2)CCCC1	100*	2	-2	5	-38	-15
Cc1cccc(C)c1OCC(O)CNC(C)c1ccccc1 (centres undefined)	-15	8	-17	11	7	-2
CCN(CC)CCN1c2ccccc2Sc2ccc3ccccc3c21	95*	7	-7	-5	-26	-9
CCN(CC)S(=O)(=O)c1cccc(NC(=O)/C=C/c2cccc([N+](=O)[O-])c2)c1	20	16*	8	-9	-23	4
CCCNC(=S)NC1CC2CCCC(C1)N2Cc1ccc(F)cc1 (centres undefined)	48*	-1	0	2	-23	-9
Cn1nc(CC(=O)Nc2ccc3c(c2)OCCO3)c2ccccc2c1=O	31*	12	27*	-11	-11	2
COc1ccc(C(=O)c2ccc([N+](=O)[O-])cc2)c(OC)c1OC	-7	1	-12	4	2	-3
Cn1cc(CNCc2ccc(OC(F)(F)F)cc2)c(-c2ccc3c(c2)OCCO3)n1	33*	12	22	4	-10	5
CC(=NNc1nc2ccccc2s1)c1ncccn1	4	9	27*	2	2	5
CCc1ccc(S(=O)(=O)Nc2ccc(Br)cn2)cc1	-9	0	-8	4	1	-6
CCCCNC(=S)Nc1ccc([N+](=O)[O-])cc1	27*	13	34*	-16	-16	1
CN1CCC(C)(C(=O)Nc2ccc3c(c2)OCCO3)C1 (centres undefined)	-6	0	-10	-2	3	-5
O=C(Nc1ccc(Nc2ccccc2)cc1)Nc1ccccc1Cl	-3	0	-11	3	0	-4
COc1cc(C(=O)Nc2nnc(CC(C)C)s2)c([N+](=O)[O-])cc1OC	-1	-1	9	-8	10	4
Cc1nn(Cc2ccccc2)c(Cl)c1/C=C/C(=O)OC(C)C(=O)N1CCCC1 (centres undefined)	37*	1	-5	-6	-20	-6
O=C(c1ccc2c(c1)OCO2)C1CCCN(Cc2c(F)ccc(F)c2F)C1 (centres undefined)	88*	-1	-19	10	-24	-6
CCOC(=O)C1CCCN(C(=O)CCc2nnc(-c3ccc(C(C)=O)s3)o2)C1 (centres undefined)	9	1	-13	14	-11	29*
CCc1nn(CC(=O)NCCCN(CC)Cc2ccccc2)c(=O)c2cc3sccc3n12	44*	0	-9	-10	-28	-13
